Data published in PubChem BioAssay (NCI).
This is part of a sample that, as a whole, favours compounds with a hit. Of some 79,000 tested, about 15% had one in any assay. Calls of active or inactive are those of the source. Rule as the data show it: active = growth inhibition above about 70%; inactive = the rest.

What was measured:
[1] = NCI Yeast Anticancer Drug Screen. Data for the rad52 strain (AID 147);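 also: 0% = growth of vehicle-treated control cultures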; settings: S. cerevisiae rad52 mutant growth inhibition, stronger effect = higher value
Procedure, shortened: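 Compounds are applied to a genetically defined yeast strain lacking normal DNA damage repair, and inhibition of growth is expressed relative to cultures given vehicle only.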

[2] = NCI Yeast Anticancer Drug Screen. Data for the wt1 strain (AID 149);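 also: 0% = growth of vehicle-treated wt1 cultures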; settings: S. cerevisiae wt1 strain (SPY 50644) growth inhibition, stronger effect = higher value
Procedure, shortened: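 Readout: yeast growth inhibition, normalised to vehicle controls, in the wt1 strain exposed to test compounds.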

[3] = NCI Yeast Anticancer Drug Screen. Data for the rad50EPP+ strain (AID 151);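 also: 0% = growth of vehicle-treated control cultures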; settings: S. cerevisiae rad50 mutant strain, stronger effect = higher value
Procedure, shortened: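 Compounds were applied to the rad50EPP+ yeast strain, which bears a defined DNA repair alteration, and growth inhibition was determined relative to vehicle-treated cultures.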

[4] = NCI Yeast Anticancer Drug Screen. Data for the mgt1 strain (AID 153); settings: S. cerevisiae mgt1 mutant growth inhibition, stronger effect = higher value
Procedure, shortened: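 Strain: mgt1 yeast, one of a set carrying defined DNA damage repair or cell cycle control alterations. Compound-treated growth compared with vehicle.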

[5] = NCI Yeast Anticancer Drug Screen. Data for the rad50 strain (AID 155);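 also: 0% = growth of vehicle-only cultures of the same strain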; settings: S. cerevisiae rad50 strain growth inhibition, stronger effect = higher value
Procedure, shortened: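 Compounds were tested on a yeast strain with an engineered DNA damage repair alteration; the reported value is growth inhibition normalised to vehicle treatment.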

[6] = NCI Yeast Anticancer Drug Screen. Data for the mec2-1 strain (AID 157); settings: S. cerevisiae mec2-1 strain, stronger effect = higher value
Procedure, shortened: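 Strain: mec2-1 (DNA repair/cell cycle alteration). Compound exposure, then growth measured; inhibition expressed relative to vehicle.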

[7] = NCI Yeast Anticancer Drug Screen. Data for the rad14 strain (AID 159);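 also: 0% = growth of vehicle-treated control cultures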; settings: S. cerevisiae rad14 strain growth inhibition, stronger effect = higher value
Procedure, shortened: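 Compound-treated yeast with a defined DNA-repair lesion; growth inhibition normalised to vehicle-treated cultures.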

[8] = NCI Yeast Anticancer Drug Screen. Data for the sgs1 mgt1 strain (AID 161);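 also: 0% = growth of cultures given vehicle only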; settings: S. cerevisiae sgs1 mgt1 strain, stronger effect = higher value
Procedure, shortened: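 Test agents were incubated with a DNA-repair-mutant yeast strain. Growth was then read and compared against vehicle-treated controls.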

[9] = NCI Yeast Anticancer Drug Screen. Data for the CLN2oe strain (AID 163);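 also: 0% = growth of vehicle-only control cultures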; settings: S. cerevisiae CLN2oe strain, stronger effect = higher value
Procedure, shortened: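 Growth of a genetically modified yeast strain is measured after compound exposure and compared with cultures given vehicle alone.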

[10] = NCI Yeast Anticancer Drug Screen. Data for the cln2 rad14 strain (AID 165);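 also: 0% = growth equal to vehicle treated cultures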; settings: S. cerevisiae cln2 rad14 strain, stronger effect = higher value
Procedure, shortened: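 Compounds are applied to the cln2 rad14 yeast strain, and growth is then compared with that of vehicle-treated cultures to give inhibition.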

[11] = NCI Yeast Anticancer Drug Screen. Data for the bub3 strain (AID 167); settings: S. cerevisiae bub3 mutant strain, stronger effect = higher value
Procedure, shortened: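 Growth of a checkpoint-deficient yeast mutant is measured after compound exposure. Values represent inhibition relative to vehicle.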

[12] = NCI Yeast Anticancer Drug Screen. Data for the wt2 strain (AID 169);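 also: 0% = growth of vehicle-treated yeast cultures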; settings: S. cerevisiae wt2 strain growth inhibition, stronger effect = higher value
Procedure, shortened: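 This strain belongs to a panel of yeast strains with defined genetic alterations in DNA damage repair or cell cycle control. Compounds are applied, and growth inhibition is measured against vehicle-treated cultures.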

[13] = NCI Yeast Anticancer Drug Screen. Data for the mlh1 strain (AID 171);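 also: 0% = growth of vehicle-treated control cultures of the same strain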; settings: S. cerevisiae mlh1 strain growth inhibition, stronger effect = higher value
Procedure, shortened: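 Growth of the mutant yeast strain after compound exposure, expressed as inhibition relative to vehicle-only controls.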

[14] = NCI Yeast Anticancer Drug Screen. Data for the sgs1 strain (AID 173);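 also: 0% = growth of vehicle-only control cultures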; settings: S. cerevisiae sgs1 mutant, stronger effect = higher value
Procedure, shortened: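 Growth of a yeast strain bearing a defined genetic alteration is measured after compound treatment. Inhibition is expressed relative to vehicle-only controls.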

[15] = NCI Yeast Anticancer Drug Screen. Data for the mlh1 rad18 strain (AID 175); settings: S. cerevisiae mlh1 rad18 strain growth inhibition, stronger effect = higher value
Procedure, shortened: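 Read-out is yeast growth inhibition, calculated against vehicle-only controls. The compound was applied to a strain engineered with DNA damage repair alterations.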

[16] = NCI Yeast Anticancer Drug Screen. Data for the rad18 strain (AID 177); settings: S. cerevisiae rad18 mutant growth inhibition, stronger effect = higher value
Procedure, shortened: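 Growth of the mutant yeast strain after compound exposure, normalised to vehicle-only cultures.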

[17] = at 5.0 µM (retest, dose inferred, filed as 0.5)
[18] = at 50.0 µM (retest, dose inferred, filed as 5.0)

Measured: growth inhibition

O=C(/C=C(\c1ccccc1)N1CC1)c1ccccc1
active: [1]; at 100.0 µM 97% | [2]; at 100.0 µM 84% | [3]; at 33.0 µM 72% | [3]; at 100.0 µM 86% | [4]; at 100.0 µM 93% | [5]; [18] 86% | [5]; at 100.0 µM 98% | [6]; at 100.0 µM 97% | [7]; at 100.0 µM 99% | [9]; at 100.0 µM 84% | [11]; at 100.0 µM 93% | [12]; at 100.0 µM 93% | [13]; at 100.0 µM 98% | [14]; at 100.0 µM 97% | [15]; [18] 73% | [16]; at 100.0 µM 96%
inactive: [1]; at 1.2 µM -5% | [1]; at 3.7 µM -10% | [1]; at 11.0 µM -2% | [1]; at 33.0 µM 8% | [2]; at 1.2 µM -5% | [2]; at 3.7 µM -4% | [2]; at 11.0 µM -5% | [2]; at 33.0 µM 0% | [3]; at 1.2 µM 2% | [3]; at 3.7 µM 17% | [3]; at 11.0 µM 50% | [4]; at 1.2 µM -2% | [4]; at 3.7 µM -4% | [4]; at 11.0 µM -4% | [4]; at 33.0 µM 19% | [5]; at 1.2 µM -13% | [5]; at 3.7 µM -7% | [5]; [17] -140% | [5]; at 11.0 µM 8% | [5]; at 33.0 µM 33% | [5]; at 50.0 µM 62.5% | [6]; at 1.2 µM 2% | [6]; at 3.7 µM 1% | [6]; [17] -46% | [6]; at 11.0 µM 12% | [6]; at 33.0 µM -1% | [6]; [18] 28% | [6]; at 50.0 µM 59.8% | [7]; at 1.2 µM -4% | [7]; at 3.7 µM -1% | [7]; at 11.0 µM 3% | [7]; at 33.0 µM 40% | [8]; [17] -58% | [8]; [18] 47% | [8]; at 50.0 µM 17.2% | [9]; at 1.2 µM 4% | [9]; at 3.7 µM 1% | [9]; at 11.0 µM 0% | [9]; at 33.0 µM 0% | [10]; [17] -63% | [10]; [18] 12% | [10]; at 50.0 µM 0.55% | [11]; at 1.2 µM -7% | [11]; at 3.7 µM 0% | [11]; [17] -62% | [11]; at 11.0 µM 8% | [11]; at 33.0 µM 21% | [11]; [18] 54% | [11]; at 50.0 µM 63.9% | [12]; at 1.2 µM 0% | [12]; at 3.7 µM 0% | [12]; at 11.0 µM 1% | [12]; at 33.0 µM 3% | [13]; at 1.2 µM 7% | [13]; at 3.7 µM -3% | [13]; at 11.0 µM -5% | [13]; at 33.0 µM 6% | [14]; at 1.2 µM 1% | [14]; at 3.7 µM 2% | [14]; at 11.0 µM 3% | [14]; at 33.0 µM 31% | [15]; [17] -139% | [15]; at 50.0 µM 67.5% | [16]; at 1.2 µM -1% | [16]; at 3.7 µM 4% | [16]; at 11.0 µM 13% | [16]; at 33.0 µM 16%
